From PubChem BioAssay (NCI) come the findings set out here.

Some test systems named below: SK-MEL-2 melanoma; EKVX NSCLC; SN12C renal; UO-31 renal; TK-10 renal; ACHN renal; CAKI-1 renal; A498 renal; CCRF-CEM leukemia; MOLT-4 leukemia; SR leukemia; RPMI-8226 leukemia; OVCAR-8 ovarian; OVCAR-5 ovarian; OVCAR-4 ovarian; SK-OV-3 ovarian; IGROV1 ovarian; OVCAR-3 ovarian; HS 578T breast; NCI/ADR-RES ovarian.
Holding throughout (assay): NCI-60 one-dose screen, 48 h (100 = growth as untreated, 0 = no growth, -100 = all killed)
Common to all, as to settings: 10 µM unless noted

Structures are written as SMILES. This is part of a sample that, as a whole, favours compounds with a hit. Of some 83,000 tested, about 20% had one in any assay.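 Testing used 96-well plates and a 48-hour single-concentration exposure. Example: -40 means 40% of the starting cells died.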 Values without a mark were called inactive. Activity calls are given as the source filed them. The calls were made as follows: active = growth percent below 10; inactive = the rest.

For the compound `O=C1c2cc3c(cc2-c2c1c1ccc(F)cc1c(=O)n2CCCNCCO)OCO3`, the growth is -46.1% (active) with SK-MEL-2 melanoma; -14% (active) in the assay with EKVX NSCLC; -60.4% (active) in the assay with SN12C renal; -72.2% (active) in the assay with UO-31 renal; -18.9% (active) with TK-10 renal; -52.7% (active) with ACHN renal. Moreover, the growth with CAKI-1 renal was -7.53% (active); in the assay with A498 renal it was -95.9% (active); with CCRF-CEM leukemia, 0.848% (active); in the assay on MOLT-4 leukemia it was -25% (active); with SR leukemia, -25.7% (active); with RPMI-8226 leukemia, -12.5% (active). For the same compound, the growth is -33% (active) with OVCAR-8 ovarian; -59.4% (active) with OVCAR-5 ovarian; -76.9% (active) in the assay with OVCAR-4 ovarian; -33.7% (active) with SK-OV-3 ovarian; -5.09% (active) in the assay with IGROV1 ovarian; -28.1% (active) in the assay with OVCAR-3 ovarian. Further, the growth in the assay on HS 578T breast was 3.15% (active); in the assay with NCI/ADR-RES ovarian, -13.8% (active).

For the compound `Cn1cc(C(=O)c2nc(-c3c[nH]c4ccccc34)no2)c2ccccc21`, the growth in the assay with SK-MEL-2 melanoma was 65.3%; in the assay with EKVX NSCLC it was 50.5%; in the assay on SN12C renal, 91.3%; with UO-31 renal, 61.6%; in the assay on TK-10 renal, 68.2%; with ACHN renal, 86.4%. For the same compound, the growth is 56.9% with CAKI-1 renal; 95.9% in the assay with A498 renal; 86.7% with CCRF-CEM leukemia; 72.5% in the assay with MOLT-4 leukemia; 44.1% with SR leukemia; 78.9% in the assay on RPMI-8226 leukemia. The growth with OVCAR-8 ovarian is 91.1%; in the assay with OVCAR-5 ovarian it was 66%; with OVCAR-4 ovarian, 57.3%; in the assay on SK-OV-3 ovarian, 69.8%; with IGROV1 ovarian, 25.7%; in the assay with OVCAR-3 ovarian, 12.8%. The growth was 56.2% in the assay on HS 578T breast and 64.2% with NCI/ADR-RES ovarian.

Regarding `CN1CCN(CCCOc2cccc3nc(Nc4ccc(Cl)c(F)c4)ccc23)CC1`, the growth was 83.7% in the assay with SK-MEL-2 melanoma; 61.7% with EKVX NSCLC; 63.7% with SN12C renal; 22.5% in the assay with UO-31 renal; 88.4% with TK-10 renal; 10.5% with ACHN renal. The growth with CAKI-1 renal is 56.2%; in the assay with A498 renal, 55.4%; with CCRF-CEM leukemia, 19.3%; with MOLT-4 leukemia, -22% (active); in the assay with SR leukemia, -16% (active); in the assay with RPMI-8226 leukemia, 23.9%. In addition, the growth in the assay on OVCAR-8 ovarian is 85%; in the assay on OVCAR-5 ovarian it was 58.6%; in the assay on OVCAR-4 ovarian, 65.4%; with SK-OV-3 ovarian, 82.7%; in the assay on IGROV1 ovarian it was 65.7%; in the assay on OVCAR-3 ovarian, 69.9%. The growth with HS 578T breast was 52.7%; in the assay on NCI/ADR-RES ovarian it was 49.7%.

For the compound `O=C1c2cc3c(cc2-c2c1c1cc(F)c(F)cc1c(=O)n2CCCn1ccnc1)OCO3`, the growth with SK-MEL-2 melanoma is -11.2% (active); in the assay with EKVX NSCLC it was 30.9%; in the assay with SN12C renal, -1.14% (active); in the assay on UO-31 renal, -23.7% (active); with TK-10 renal it was 29.8%; in the assay with ACHN renal it was -55.7% (active). In addition, the growth in the assay on CAKI-1 renal was 3.03% (active); in the assay with A498 renal it was -74.1% (active); with CCRF-CEM leukemia it was 7.04% (active); with MOLT-4 leukemia, -14.3% (active); with SR leukemia, -2.4% (active); in the assay on RPMI-8226 leukemia, -10.1% (active). In addition, the growth in the assay with OVCAR-8 ovarian was 12.1%; in the assay with OVCAR-5 ovarian, 2.22% (active); in the assay with OVCAR-4 ovarian, 20.9%; in the assay on SK-OV-3 ovarian, 6.12% (active); in the assay with IGROV1 ovarian, 21.2%; in the assay with OVCAR-3 ovarian, -7.17% (active). Further, the figures for the growth in the assay with HS 578T breast and in the assay on NCI/ADR-RES ovarian were 52.5% and 6.95% (active), respectively.

Consider `CC1SC(c2ccc(N(C)C)cc2)N(NC(=O)C(O)(c2ccccc2)c2ccccc2)C1=O` (stereo not given), for which the growth in the assay on SK-MEL-2 melanoma was 104%; with EKVX NSCLC it was 93.5%; in the assay with SN12C renal, 110%; in the assay on UO-31 renal, 47.7%; with TK-10 renal, 89.4%; with ACHN renal it was 94%. The growth was 91.2% with CAKI-1 renal; 101% in the assay on A498 renal; 65.1% in the assay on CCRF-CEM leukemia; 72% with MOLT-4 leukemia; 90% with SR leukemia; 60.1% with RPMI-8226 leukemia. Also, the growth with OVCAR-8 ovarian was 77.4%; in the assay on OVCAR-5 ovarian it was 104%; in the assay with OVCAR-4 ovarian, 95.7%; in the assay on SK-OV-3 ovarian, 97.6%; in the assay with IGROV1 ovarian, 80.5%; in the assay with OVCAR-3 ovarian, 95%. Also, the growth is 103% in the assay with HS 578T breast and 95% in the assay with NCI/ADR-RES ovarian.

For the compound `O=C(Oc1cccnc1)c1ccsc1Nc1ccnc(C(F)(F)F)c1`, the growth in the assay on SK-MEL-2 melanoma is 72.6%; with EKVX NSCLC, 110%; in the assay with SN12C renal, 55.2%; in the assay with UO-31 renal, 91.6%; in the assay on TK-10 renal it was 94.8%; with ACHN renal it was 107%. In addition, the growth in the assay on CAKI-1 renal is 72.7%; with A498 renal it was 104%; in the assay on CCRF-CEM leukemia it was 23.7%; with MOLT-4 leukemia, 8.64% (active); in the assay with SR leukemia, 17.6%; in the assay on RPMI-8226 leukemia it was 27.6%. For the same compound, the growth was 84% in the assay with OVCAR-8 ovarian; 102% in the assay on OVCAR-5 ovarian; 60.2% in the assay on OVCAR-4 ovarian; 88.2% in the assay with SK-OV-3 ovarian; 35.9% in the assay with IGROV1 ovarian; 100% in the assay on OVCAR-3 ovarian. In addition, the growth in the assay with HS 578T breast was 109%; in the assay on NCI/ADR-RES ovarian, 60.4%.

On to `Cc1ccccc1COc1ccc(-c2onc(C)c2-c2ccc(Cl)cc2)cc1`, for which the growth in the assay on SK-MEL-2 melanoma was 37.1%; in the assay with EKVX NSCLC it was 75.1%; in the assay with SN12C renal it was 68.3%; in the assay on UO-31 renal it was 72.4%; in the assay on TK-10 renal, 84.3%; in the assay on ACHN renal, 67%. Moreover, the growth was 48.7% with CAKI-1 renal; 38.6% with A498 renal; 38.2% with CCRF-CEM leukemia; 32.8% in the assay on MOLT-4 leukemia; 34% with SR leukemia; 81% with RPMI-8226 leukemia. The growth was 75.8% in the assay on OVCAR-8 ovarian; 87.6% in the assay with OVCAR-5 ovarian; 82.7% with OVCAR-4 ovarian; 59.5% in the assay on SK-OV-3 ovarian; 52.5% with IGROV1 ovarian; 20.7% in the assay on OVCAR-3 ovarian. Further, the growth in the assay with HS 578T breast is 59.4%; in the assay with NCI/ADR-RES ovarian, 39.2%.
